The values that follow come from PubChem BioAssay (Tox21).

Molecules are shown by their SMILES. Where “and” joins values, the source holds several entries; their conditions need not be identical. Equal values may be shown once. Records with an inconclusive call do not appear. Calls of active or inactive are those of the source. Calls come from the whole dose curve; as a rule, active = well fitted curve in the direction sought with a large enough effect in the repeat runs; inconclusive = weak or mixed curves; inactive = no such curve, though single readings can be large; an effect the other way counts as inactive or inconclusive.
% is set by controls: 0 for no effect and ±100 for the full control effect; potency is the fitted concentration of half-maximal effect.

The first assay can be described thus: qHTS RealTime-Glo MT Cell Viability Assay in HepG2 cells - 8 hour (AID 1224873). Note: nearly all actives have a fitted effect of over 55% in size. To be noted: RealTime-Glo luminescence; series mostly up to 76.8 µM. In a few lines:
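HepG2 cells mixed with RealTime-Glo MT reagents (NanoLuc plus cell-permeant prosubstrate) were seeded at 600 cells/well, incubated 5 h at 37 C/5% CO2, then pinned with compounds in DMSO; nonlytic luminescence tracked viability during 40 h treatment.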
For `Nc1ccccc1-c1ccccc1`, the Potency result is “inactive”.
Same read-out and setting: in the case of `O=[N+]([O-])c1cc(C(F)(F)F)c(Cl)c([N+](=O)[O-])c1Nc1ncc(C(F)(F)F)cc1Cl` it was 24.5 µM (active).
Still for that read-out and setting: under `CCCCn1cc[n+](C)c1.[Cl][Fe-]([Cl])([Cl])[Cl]` stands “inactive”; under `S=C=NCCc1ccccc1`, “inactive”.
Take `Nc1nc(N)nc(Cl)n1`: the Potency result was “inactive”.
The same measure, in the same setting: in the case of `Oc1cccc(Cl)c1Cl` it was “inactive”; in that of `Brc1cccc(-c2ccccc2)c1`, “inactive”; in that of `CCCCCON=O`, “inactive”.
Same read-out and setting: in the case of `CC(=O)C(Cl)C(=O)N(C)C` (centres undefined) it was “inactive”; in that of `COc1ccc2[nH]cc(CCN(C(C)C)C(C)C)c2c1`, “inactive”; in that of `Cc1ccn2nc(S(=O)(=O)Nc3c(F)cccc3F)nc2n1`, “inactive”.
The same measure, in the same setting: in the case of `COC(=O)C(C)N(C(=O)c1ccco1)c1c(C)cccc1C` (centres undefined) it was “inactive”.
Turning to `CN1CCc2cc(Cl)c(O)cc2[C@H]2c3ccccc3CC[C@@H]21`, the Potency result was “inactive”.
The same measure, in the same setting: under `[C-]1=CC=CC1.[Cl][Zr+2][Cl].c1cc[cH-]c1` stands “inactive”.
On the same count and under the same terms, under `O=c1c2ccccc2c(=O)c2c1cc(Cl)c1[nH]c3c([nH]c12)c(Cl)cc1c(=O)c2ccccc2c(=O)c13` stands “inactive”; under `N#CSCc1ccccc1`, “inactive”.
In the case of `ClC1=C(Cl)[C@]2(Cl)[C@H]3[C@H]([C@@H]4C=C[C@H]3C4)[C@@]1(Cl)C2(Cl)Cl`, the Potency was 49 µM (active).
For the molecule `CN(C)C(=S)SSC(=S)N(C)C`, the Potency was 48.3 µM (active) and 24.5 µM (active) and 3.01 µM (active).

The nature of another assay: qHTS RealTime-Glo MT Cell Viability Assay in HEK293 cells - 40 hour (AID 1224874). Note: nearly all actives have a fitted effect of over 50% in size. The conditions noted are these: RealTime-Glo luminescence; max response: hits give low values. In short, it runs like this:
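600 cells/well were plated with the nonlytic NanoLuc/prosubstrate reagent, pre-incubated 5 h, then given 23 nL of compound in DMSO. Incubation at 37 C for 40 h, with luminescence from viable-cell-reduced substrate read repeatedly from 0 h.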
For `COP(=S)(OC)Oc1nc(Cl)c(Cl)cc1Cl`, the max response was -0.946% (inactive).
On the same count and under the same terms, in the case of `[O-][Cl+3]([O-])([O-])O` it was 7.85% (inactive); in that of `CCCCC/C=C\C/C=C\C/C=C\C/C=C\CCCC(=O)NCC(=O)O`, -10.5% (inactive).
On to `c1ccc(Nc2ccc(Nc3ccccc3)cc2)cc1`, for which the Potency is 19.4 µM (active).
For `O=Cc1ccccc1`, the max response was 19.9% (inactive).
As to `N#CC(C#N)=NNc1cccc(Cl)c1`, the Potency was 5.49 µM (active).
As to `CC[C@H](C)[C@H]1O[C@]2(C=C[C@@H]1C)C[C@@H]1C[C@@H](C/C=C(\C)[C@@H](O[C@H]3C[C@H](OC)[C@@H](O[C@H]4C[C@H](OC)[C@@H](NC)[C@H](C)O4)[C@H](C)O3)[C@@H](C)/C=C/C=C3\CO[C@@H]4[C@H](O)C(C)=C[C@@H](C(=O)O1)[C@]34O)O2`, the Potency was 4.36 µM (active).
Consider `Nc1cc(Cl)ccc1Cl`, for which the max response is 22.7% (inactive).
Regarding `BrCC(Br)(Br)Br`, the Potency was 45.3 µM (active).
For `CCC(OC(C)=O)C(CC(C)NC)(c1ccccc1)c1ccccc1` (centres undefined), the Potency is 49.4 µM (active).
On the same count and under the same terms, in the case of `O=C1C2(Cl)C3(Cl)C4(Cl)C(Cl)(Cl)C5(Cl)C3(Cl)C1(Cl)C5(Cl)C24Cl` (centres undefined) it was 13.6 µM (active) and 37.3 µM (active); in that of `O=C1C(Cl)=C(Cl)C(=O)C(Cl)=C1Cl`, 21.8 µM (active) and 21.9 µM (active).
In the case of `CSC(C)(C)/C=N/O`, the max response was 2.63% (inactive).
For `NC(=O)C(Cl)Cl`, the max response was 3.34% (inactive).
Still for that read-out and setting: in the case of `CN(C)CCc1c[nH]c2ccccc12` it was -4.01% (inactive).
As to `CCCCn1cc[n+](C)c1` (tested in a mixture with another compound), the max response is 0.0469% (inactive).
The same measure, in the same setting: in the case of `CCC(C)c1cccc(C(C)CC)c1O` (centres undefined) it was -7.36% (inactive).
On to `Fc1ccc(C(OCCN2CCN(CCCc3ccccc3)CC2)c2ccc(F)cc2)cc1`, for which the Potency is 9.52 µM (active).
In the case of `CCN(CC)CCN1C(=O)CN=C(c2ccccc2F)c2cc(Cl)ccc21`, the max response is -8.22% (inactive).
On the same count and under the same terms, in the case of `Nc1ccccc1-c1ccccc1` it was -12.7% (inactive).
As to `O=[N+]([O-])c1cc(C(F)(F)F)c(Cl)c([N+](=O)[O-])c1Nc1ncc(C(F)(F)F)cc1Cl`, the Potency is 1.55 µM (active).
As to `CCCCn1cc[n+](C)c1.[Cl][Fe-]([Cl])([Cl])[Cl]`, the max response was 2.18% (inactive).
`S=C=NCCc1ccccc1`: the Potency is 49.1 µM (active).
Consider `Nc1nc(N)nc(Cl)n1`, for which the max response is 1.73% (inactive).
On the same count and under the same terms, in the case of `Brc1cccc(-c2ccccc2)c1` it was -11.2% (inactive); in that of `CCCCCON=O`, 1.89% (inactive); in that of `CC(=O)C(Cl)C(=O)N(C)C` (centres undefined), 3.79% (inactive).
On to `COc1ccc2[nH]cc(CCN(C(C)C)C(C)C)c2c1`, for which the max response is -12% (inactive).
On the same count and under the same terms, under `Cc1ccn2nc(S(=O)(=O)Nc3c(F)cccc3F)nc2n1` stands 12.5% (inactive).
Regarding `COC(=O)C(C)N(C(=O)c1ccco1)c1c(C)cccc1C` (centres undefined), the max response is -12.7% (inactive).
Same read-out and setting: in the case of `O=c1c2ccccc2c(=O)c2c1cc(Cl)c1[nH]c3c([nH]c12)c(Cl)cc1c(=O)c2ccccc2c(=O)c13` it was 12.8% (inactive).
